Several values for one entry are separate records, joined by “and”; a condition that tells them apart may be missing. Identical values can stand only once. The campaign covered roughly 5,500 compounds. About 2,000 (36%) were called active. Inconclusive results (about 18%) are left out. Cut-off read from the data, not from the text of the source: active = normalized growth mostly below about 0.91 (no sharp cut-off); inconclusive = no clear call, values can overlap the other calls; inactive = mostly above about 0.92. The list shows a part of the results.
Assay: chemical genetic growth profiling, strain panel (AID 1159580);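 note: tested at 20 µM; growth read once vehicle control cultures reached saturation at 30 °C; 1 = growth at the plate median or of vehicle wells; lower values mean less growth of the strain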
Details: S. cerevisiae deletion strains, growth OD

Measured: normalized growth

C[n+]1ccccc1/C=N/O
inactive: locus YAL013W, strain DEP1, hits give low values 1.01 | locus YAL021C, strain ccr4, hits give low values 0.99 | locus YAL026C, strain drs2, hits give low values 1.02 | locus YAL030W, strain snc1, hits give low values 1 | locus YBL061C, strain skt5, hits give low values 0.992 | locus YBR009C, strain hhf1, hits give low values 1.03 | locus YBR021W, strain FUR4, hits give low values 0.985 | locus YBR023C, strain chs3, hits give low values 0.995 | locus YBR171W, strain sec66, hits give low values 1 | locus YBR229C, strain ROT2, hits give low values 1.01 | locus YBR231C, strain swc5, hits give low values 1.02 | locus YBR279W, strain paf1, hits give low values 1.01 | locus YCL011C, strain gbp2, hits give low values 1.01 | locus YCL016C, strain dcc1, hits give low values 1.01 | locus YCL029C, strain bik1, hits give low values 1.01 | locus YCL069W, strain vba3, hits give low values 1 | locus YCR088W, strain abp1, hits give low values 1 | locus YDL005C, strain med2, hits give low values 0.986 | locus YDL035C, strain GPR1, hits give low values 1.01 | locus YDL040C, strain nat1, hits give low values 1.01 | locus YDL074C, strain BRE1, hits give low values 1 | locus YDL101C, strain DUN1, hits give low values 1.01 | locus YDL134C, strain PPH21, hits give low values 0.997 | locus YDL185W, strain tfp1, hits give low values 0.999 | locus YDL192W, strain arf1, hits give low values 1 | locus YDR001C, strain nth1, hits give low values 0.997 | locus YDR069C, strain doa4, hits give low values 1.02 | locus YDR101C, strain arx1, hits give low values 1 | locus YDR137W, strain rgp1, hits give low values 1.01 | locus YDR150W, strain NUM1, hits give low values 1.01 | locus YDR159W, strain sac3, hits give low values 0.967 | locus YDR162C, strain NBP2, hits give low values 1.01 | locus YDR195W, strain ref2 0.999 | locus YDR297W, strain sur2, hits give low values 1.01 | locus YDR318W, strain mcm21, hits give low values 0.994 | locus YDR334W, strain swr1, hits give low values 1 | locus YDR335W, strain msn5, hits give low values 1.01 | locus YDR388W, hits give low values 0.996 | locus YDR392W, strain spt3, hits give low values 0.918 | locus YDR502C, strain sam2, hits give low values 1 | locus YEL003W, strain gim4, hits give low values 1.01 | locus YEL037C, strain rad23, hits give low values 0.998 | locus YEL061C, strain CIN8 (second series), hits give low values 1.02 | locus YEL061C, strain CIN8, hits give low values 1.01 | locus YER015W, strain faa2, hits give low values 1.01 | locus YER016W, strain bim1, hits give low values 0.991 | locus YER110C, hits give low values 1.01 | locus YER111C, strain swi4, hits give low values 1 | locus YER155C, strain BEM2 (second series), hits give low values 1.02 | locus YER155C, strain BEM2, hits give low values 0.998 | locus YER167W, strain BCK2, hits give low values 1.01 | locus YFR010W, strain ubp6, hits give low values 1.02 | locus YGL078C, strain dbp3, hits give low values 1.02 | locus YGL086W, strain mad1, hits give low values 1.01 | locus YGL167C, strain pmr1, hits give low values 1.01 | locus YGL173C, strain kem1, hits give low values 0.991 | locus YGL227W, strain vid30, hits give low values 0.994 | locus YGL240W, strain doc1, hits give low values 0.993 | locus YGL248W, strain PDE1, hits give low values 1.01 | locus YGL253W, strain hxk2, hits give low values 1.02 | locus YGR078C, strain PAC10, hits give low values 1.01 | locus YGR135W, strain pre9, hits give low values 1.01 | locus YGR229C, strain SMI1, hits give low values 1.02 | locus YGR252W, strain gcn5, hits give low values 0.954 | locus YHR013C, strain ard1, hits give low values 0.982 | locus YHR027C, strain rpn1, hits give low values 1 | locus YHR030C, strain SLT2, hits give low values 1.01 and 1 | locus YHR079C, strain IRE1 (second series), hits give low values 0.995 | locus YHR079C, strain IRE1, hits give low values 0.997 | locus YHR094C, strain hxt1, hits give low values 1 | locus YHR129C, strain ARP1, hits give low values 1.01 | locus YHR142W, strain chs7, hits give low values 1.02 | locus YHR200W, strain rpn10, hits give low values 0.99 | locus YIL066C, strain RNR3, hits give low values 1.01 | locus YIL073C, strain SPO22, hits give low values 0.996 | locus YIL125W, strain kgd1, hits give low values 0.985 | locus YIR030C, strain dcg1, hits give low values 1.01 | locus YJL092W, strain hpr5, hits give low values 1.01 | locus YJL095W, strain BCK1 (second series), hits give low values 0.99 | locus YJL095W, strain BCK1, hits give low values 1.01 | locus YJL115W, strain asf1, hits give low values 1.01 | locus YJL129C, strain trk1, hits give low values 1.01 | locus YJL134W, strain LCB3, hits give low values 1.01 | locus YJL154C, strain vps35, hits give low values 1.02 | locus YJL164C, strain tpk1, hits give low values 1 | locus YJL166W, strain qcr8, hits give low values 1.01 | locus YJL168C, strain set2, hits give low values 0.995 | locus YJL187C, strain SWE1 (second series), hits give low values 1.01 | locus YJR043C, strain POL32, hits give low values 0.995

— PubChem BioAssay AID1159580 (chemical genetic matrix, 2015)
